The panel holds about 83,000 compounds, 20% with a hit somewhere; the sample as a whole holds those more often.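 Note: values are percent growth. 100 is the growth of untreated cells, values between 100 and 0 indicate rising inhibition; between -100 and 0 indicates cell death.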 Activity calls are given as the source filed them. Rule for the calls: active = growth percent below 10; inactive = the rest.
The compounds below were run on HL-60(TB) leukemia (assay: NCI-60 one-dose screen, 48 h (100 = growth as untreated, 0 = no growth, -100 = all killed)). Conditions: 10 µM unless noted.
In the case of `COc1ccc2c(c1)c(-c1nc(-c3c[nH]c4ncccc34)cs1)cn2CCNC(=O)OC(C)(C)C`, the growth is reported as 69.2% (inactive).
In the case of `O=C1C(Cl)=C(Nc2ccc(S(=O)(=O)N3CCOCC3)cc2)C(=O)c2ccccc21`, the growth is reported as -17.7% (active).
`Nc1ccc(-c2ccc(-c3ccccc3N)c3[nH]c4ccccc4c23)cc1` was tested, and the growth was 5.47% (active).
With `O=C1c2cc3c(cc2-c2c1c1cc(Cl)c(Cl)cc1c(=O)n2CCCn1ccnc1)OCO3` the growth was -19.4% (active).
With `COC1=CC(=O)C(OC)=C(O)C1=O` the growth was 107% (inactive).
For `O=C(OCc1ccc2c(Cl)cc(Cl)c(O)c2n1)c1cc2ccccc2[nH]1`, the growth was -36.1% (active).
With `COc1cc2c(c(O)c1Br)C(=O)c1c(O)cc(C[C@H](C)O)cc1[C@H]2[C@H]1c2cc(C[C@H](C)O)cc(O)c2C(=O)c2c1cc(OC)c(Br)c2O` the growth was -28% (active).
In the case of `O=C(Cn1ccnc1)NC(c1ccccc1)c1ccccc1`, the growth is reported as 96.7% (inactive).
In the case of `Cc1cc(C(C)(C)C)cc(C)c1Br`, the growth is reported as 108% (inactive).
For `CCOC(=O)c1sc(NC(=O)COc2cccc(/C=C3\CCc4cc(OC)ccc4C3=O)c2)nc1C`, the growth was -52.9% (active).
For `CCOc1ccc(C(C[N+](=O)[O-])Sc2ccccc2N)cc1` (stereo not drawn), the growth was -16.2% (active).
`C=C(C)[C@@H]1CC[C@]2(C(=O)O)CC[C@]3(C)[C@H](CC[C@@H]4[C@@]5(C)C/C(=C/c6ccco6)C(=O)C(C)(C)[C@@H]5CC[C@]43C)[C@@H]12` was tested, and the growth was -17.2% [100 µM] (active).
For `O=c1c2cc(F)cc(Cl)c2sc2c(Cl)nc3ccccc3c12`, the growth was 115% (inactive).
